From PubChem BioAssay (NCATS)
Values joined by “and” are separate entries in the source; they are usually repeats but may differ in a detail not shown here. Equal values may be shown once. Inconclusive results are not listed. Unmarked numbers belong to inactive results. Active and inactive are the calls of the source. The call rests on the fitted dose curve; in most records, active means well fitted cell-killing curve with a large enough effect; inconclusive means small, poorly fitted or top-dose-only effect; inactive means flat fitted curve, though single readings scatter.

Test: Cellular viability qHTS for adrenocortical cancer (ACC) cell line SW-13 (AID 1963989); further: nearly all actives have a fitted effect of over 65% in size;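 on activity (max response): cells grown in serum-free medium with ITS supplement; on the % scale 0 is the no-effect control and ±100 the full control effect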
Details: SW-13 ACC cells viability, CellTiter-Glo, 48 h; activity (max response): stronger effect = lower value
Procedure, shortened: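 Luminescent ATP read-out (CellTiter-Glo, 20 min at room temperature) measured metabolically competent SW-13 cells after 48 h compound treatment. Final concentrations spanned up to 46 uM; bortezomib served as positive control.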
Potency means the concentration at half of the fitted maximal effect.

| SMILES | activity (max response) | Potency |
| --- | --- | --- |
| NC(=O)CCCCC1CCSS1 (configuration not stated) | 9.98% |  |
| C[C@@H]1CCC[C@H](C)N1CCCC(O)(c1ccccc1)c1ccccn1 (some centres not stated) | -5.41% |  |
| CN=C(N)NC(=O)Nc1c(C)cccc1C | -3.82% |  |
| O=C(O)c1ccccc1Nc1cc(Cl)ccc1C(=O)O | -18.2% |  |
| CCN(CC)C(=O)c1ccc(O)c(OC)c1 | 3.37% |  |
| O=C(O)c1ccc(OCCN2CCCCC2)cc1 | 10.8% |  |
| COc1cc(N2CCC(N3CCN(C)CC3)CC2)ccc1Nc1ncnc(Nc2ccccc2S(=O)(=O)C(C)C)n1 |  | 11200 nM (active) |
| CC1(C)OC(=O)NC1=O | 15.1% |  |
| Nc1ncn([C@H]2C[C@H](O)[C@@H](CO)O2)c(=O)n1 | -13% and -6.12% |  |
| CC(=O)NS(=O)(=O)c1ccc(N)cc1 | 4.13% |  |
| CCCCCCCCCCCCCCCCCC(=O)O | 18.1% |  |
| NC(=O)CC[C@@H](N)C(=O)O | 12.6% |  |
| CC(C)(C)C(=O)OCOC(=O)C1N2C(=O)CC2S(=O)(=O)C1(C)C (configuration not stated) | 14.5% |  |
| NS(=O)(=O)c1ccc(Cl)c(S(N)(=O)=O)c1 | -3.32% |  |
| CCN(CC)CCN | 6.69% |  |
| CN1[C@@H]2CC[C@H]1CC(OC(=O)C(O)c1ccccc1)C2 (some centres not stated) | 7.83% |  |
| Cc1ccnc(NS(=O)(=O)c2ccc(N)cc2)n1 | 8.12% |  |
| CCCN(CCC)CCc1cccc2c1CC(=O)N2 | 8.18% |  |
| CCOC(=O)c1cccc(N)c1 | -1.69% |  |

| SMILES | activity (max response) | Potency |
| --- | --- | --- |
| CC(=O)OCC(=O)[C@@]12N=C(C)O[C@@H]1C[C@H]1[C@@H]3CCC4=CC(=O)C=C[C@]4(C)[C@H]3[C@@H](O)C[C@@]12C | 11.7% and 0.528% |  |
| COC(=O)c1nc(Cl)c(Cl)nc1N |  | 8200 nM (active) |
| CCCCCCCC(=O)OCC(COC(=O)CCCCCCC)OC(=O)CCCCCCC | 8.32% |  |
| CC[N+](C)(C)c1cccc(O)c1 | 8.29% |  |
| CC[C@@H](CO)NCCN[C@@H](CC)CO | 14% |  |
| CCOc1cc(C(=O)N2CCC(N3CCN(C)CC3)CC2)ccc1Nc1ncc2c(n1)N(C1CCCC1)c1ccccc1C(=O)N2C |  | 28200 nM (active) |
| CC1=NS(=O)(=O)c2cc(Cl)ccc2N1 | 8.23% |  |
| CC1(C)S[C@@H]2[C@H](NC(=O)[C@H](N)c3ccccc3)C(=O)N2[C@H]1C(=O)O | 9.26% |  |
| CC(=O)OC(C)C[N+](C)(C)C (configuration not stated) | -1.07% |  |
| NS(=O)(=O)Cc1noc2ccccc12 | 1.85% |  |
| O=C(CCCl)NCc1ccccc1 | 9.65% |  |
| C[C@H]1O[C@@H](O[C@H]2CC[C@@]3(C)[C@H](CC[C@@H]4[C@@H]3C[C@@H](O)[C@]3(C)[C@@H](C5=CC(=O)OC5)CC[C@]43O)C2)C[C@H](O)[C@@H]1O[C@H]1C[C@H](O)[C@H](O[C@H]2C[C@H](O)[C@H](O[C@@H]3O[C@H](CO)[C@@H](O)[C@H](O)[C@H]3O)[C@@H](C)O2)[C@@H](C)O1 |  | 82 nM (active) |
| CCOc1ccc(C(=O)OCCN(CC)CC)cc1 | -4.6% |  |
| COc1ccccc1OC(=O)Oc1ccccc1OC | 1.52% |  |
| OCc1cccnc1 | 0.385% |  |
| COCCc1ccc(OCC2CO2)cc1 (configuration not stated) | -2.52% |  |
| CN1CCN(c2ccc(OC(F)(F)F)c(Nc3ncc4c(n3)-c3c(c(C(N)=O)nn3CCO)CC4)c2)CC1 |  | 100 nM (active) |
| Oc1ccc(C(O)CNCCCCCCNCC(O)c2ccc(O)c(O)c2)cc1O (configuration not stated) | -8.39% |  |
| CN1CCN(C(=O)C2CCCCC2)CC1 | 7.59% |  |

Test: Cellular viability qHTS for adrenocortical cancer (ACC) cell line NCI-H295R (AID 1963990); further: nearly all actives have a fitted effect of over 60% in size
Details: CellTiter-Glo ATP luminescence, 48 h; series mostly up to 46.1 µM
Procedure, shortened: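 IC50 and maximal efficacy derive from four-parameter logistic modelling of titration curves, with reads scaled between DMSO-only wells (0%) and doxorubicin hydrochloride (100% inhibition). Compounds spanned up to 46 uM over 48 h.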

| SMILES | Potency |
| --- | --- |
| NC(=O)CCCCC1CCSS1 (configuration not stated) | inactive |
| C[C@@H]1CCC[C@H](C)N1CCCC(O)(c1ccccc1)c1ccccn1 (some centres not stated) | inactive |
| CN=C(N)NC(=O)Nc1c(C)cccc1C | inactive |
| O=C(O)c1ccc(OCCN2CCCCC2)cc1 | inactive |
| CC1(C)OC(=O)NC1=O | inactive |
| Nc1ncn([C@H]2C[C@H](O)[C@@H](CO)O2)c(=O)n1 | inactive |
| CCCCCCCCCCCCCCCCCC(=O)O | inactive |
| NS(=O)(=O)c1ccc(Cl)c(S(N)(=O)=O)c1 | inactive |
| CCN(CC)CCN | inactive |
| CN1[C@@H]2CC[C@H]1CC(OC(=O)C(O)c1ccccc1)C2 (some centres not stated) | inactive |
| COc1c(OCCCN2CCOCC2)ccc2c3n(c(=NC(=O)c4cnc(N)nc4)nc12)CCN3 | 237 nM (active) |
| CCCN(CCC)CCc1cccc2c1CC(=O)N2 | inactive |
| CCOC(=O)c1cccc(N)c1 | inactive |
| CC(=O)OCC(=O)[C@@]12N=C(C)O[C@@H]1C[C@H]1[C@@H]3CCC4=CC(=O)C=C[C@]4(C)[C@H]3[C@@H](O)C[C@@]12C | inactive |
| COC(=O)c1nc(Cl)c(Cl)nc1N | 103 nM (active) |
| CC[C@@H](CO)NCCN[C@@H](CC)CO | inactive |
| CCOc1cc(C(=O)N2CCC(N3CCN(C)CC3)CC2)ccc1Nc1ncc2c(n1)N(C1CCCC1)c1ccccc1C(=O)N2C | 17800 nM (active) |
| CC1=NS(=O)(=O)c2cc(Cl)ccc2N1 | inactive |
| CC(=O)OC(C)C[N+](C)(C)C (configuration not stated) | inactive |
| O=C(CCCl)NCc1ccccc1 | inactive |
| C[C@H]1O[C@@H](O[C@H]2CC[C@@]3(C)[C@H](CC[C@@H]4[C@@H]3C[C@@H](O)[C@]3(C)[C@@H](C5=CC(=O)OC5)CC[C@]43O)C2)C[C@H](O)[C@@H]1O[C@H]1C[C@H](O)[C@H](O[C@H]2C[C@H](O)[C@H](O[C@@H]3O[C@H](CO)[C@@H](O)[C@H](O)[C@H]3O)[C@@H](C)O2)[C@@H](C)O1 | 164 nM (active) |
| CCOc1ccc(C(=O)OCCN(CC)CC)cc1 | inactive |
| COCCc1ccc(OCC2CO2)cc1 (configuration not stated) | inactive |
| CN1CCN(C(=O)C2CCCCC2)CC1 | inactive |
